Screens as filed in PubChem.
PrPC TRFRET: cell surface PrPC inhibition, primary TR-FRET screen; 370,000 compounds, 0.43% hits; TR-FRET read-out; inhibition, % at 13.8 µM; in the data active = inhibition above about 24%; also: 0% = median of the test wells and 100% = reference compound wells
GDH-TPI counter: inhibits GDH-TPI coupling enzymes, artifact for Mtb FBA screen; GDH-TPI coupled enzyme counterscreen, NADH absorbance; inhibition, % at 4.8 µM; 360,000 compounds, 1.2% hits; AID 588335; in the data active = inhibition above about 30%;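 also: 0% = DMSO wells and 100% = wells lacking the enzyme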
RecA splice inh: inhibitors of M. tuberculosis RecA intein splicing | cell-free RecA intein splicing, fluorescence | inhibition, % (test concentration not listed) | 290,000 compounds, 0.75% hits | AID 2221; in the data active = inhibition above about 30%;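 also: 0% = vehicle wells and 100% = reference inhibitor control wells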
FBA Mtb inh: inhibitors of M. tuberculosis fructose-bisphosphate aldolase. purified M. tuberculosis FBA, fluorescence read-out. AID 588726. inhibition, % at 1 µM. 360,000 compounds, 2.3% hits; in the data active = inhibition above about 27%;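 also: 0% = vehicle and 100% = reference inhibitor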
Target sequence (P9WQA3 whole entry, looked up): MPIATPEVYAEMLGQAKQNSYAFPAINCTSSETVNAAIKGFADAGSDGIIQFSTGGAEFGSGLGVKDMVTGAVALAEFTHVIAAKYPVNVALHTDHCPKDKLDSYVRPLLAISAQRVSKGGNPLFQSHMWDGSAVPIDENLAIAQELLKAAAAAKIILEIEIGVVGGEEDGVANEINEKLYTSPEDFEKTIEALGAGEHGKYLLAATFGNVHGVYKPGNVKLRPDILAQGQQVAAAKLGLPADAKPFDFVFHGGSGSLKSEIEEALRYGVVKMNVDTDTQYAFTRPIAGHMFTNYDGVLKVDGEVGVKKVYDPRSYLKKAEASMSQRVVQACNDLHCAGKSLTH
BJeLR lethal: kills HRASV12-expressing BJeLR cells; BJeLR (HRASV12) viability, CellTiter-Glo ATP luminescence, 48 h; inhibition, % (no concentration beside the values); 300,000 compounds, 0.17% hits; in the data active = inhibition above about 50%
The depositor's hits bear a star; i = inactive; nt = no result shown; + = active, no number; ! = a repeat was not active. Compounds with a hit are over-represented: about 4.2% of the library has one in this group of screens.

SMILES	PrPC TRFRET	GDH-TPI counter	RecA splice inh	FBA Mtb inh	BJeLR lethal
CN(C)Cc1c(O)ccc2c(=O)c(-c3ccccc3Cl)c(C(F)(F)F)oc12	1	36*	nt	2	4
O=C(CSc1nnc(-c2cccnc2)n1C1CCCCC1)N1CCCC1	-4	nt	nt	nt	nt
CC(C)CCNC(=O)C(NS(=O)(=O)c1ccc2c(c1)c(=O)n(C)c(=O)n2C)c1ccccc1 (centres undefined)	-2	0	-3	0	8
CC[C@@H]1/C(=C/c2ccccc2)N2C(=O)C[C@@H](c3ccccc3)N=C2N1Cc1ccc(OC)cc1OC	-1	nt	nt	nt	nt
CCCc1cc(C(=O)Cc2nc3ccccc3s2)c(O)cc1O	1	38*	-157	19	2
O=c1[nH]c2cc(O)ccc2c2ccccc12	11	15	nt	17	nt
COc1ccc(C2CC3CN(C4CCCCC4)C(=O)C3N2C)cc1 (centres undefined)	3	nt	nt	nt	nt
CCCCC[C@H](O)/C=C/[C@@H]1[C@@H](C/C=C\CCCC(=O)OC)[C@@H](O)C[C@H]1O	nt	-5	41*	0	-3
CCCCc1cc(=O)oc2cc(O)cc(O)c12	7	9	-20	129*	0
Cc1cc(C)n2nc3nc(N4CCCCC4)nc(-c4ccco4)c3c2n1	nt	16	-11	38*	-5
COc1ccc(-c2c(C)c3ccc(O)cc3oc2=O)cc1	-2	23	-51	+	1
COc1ccc(C(=O)NN(C)c2nc(-c3ccccc3)nnc2C(F)(F)F)cc1	1	6	-2	3	-3
CCOc1ccc(-c2cc(C(=O)OC)c3n(c2=O)CCC3)cc1	-4	nt	nt	nt	nt
CCCC(C)NC(=O)CN1C(=O)c2cccc3cccc1c23 (centres undefined)	-6	-1	-18	1	9
CN(C)/C=C1\N=C(c2cccnc2Oc2ccc(Cl)cc2)OC1=O	2	32*	-4	1	-13
O=C(C1CCCN1S(=O)(=O)c1ccc(Br)s1)N1CCc2ccccc2C1 (centres undefined)	-2	nt	nt	nt	nt
Cc1ccc(C(=O)N/N=C/C=C/c2ccccc2)o1	-5	52*	1	6	3
O=C1N/C(=N/S(=O)(=O)c2ccccc2)S/C1=C/c1cccnc1	-6	33*	0	1	-3
O=c1ccc2ccc(O)cc2o1	-2	15	nt	+	nt
COc1ccccc1N1CCN(C(c2cc3ccc(C)cc3[nH]c2=O)c2nnnn2C2CCCC2)CC1 (centres undefined)	2	34*	-2	4	-3
Nc1nc2c(s1)CCc1c-2cnn1-c1ccccc1	nt	10	98*	11	-11
Cc1cc(SC2CCOC2=O)nc2ccccc12 (centres undefined)	0	0	nt	-4	3
CC(C)n1c(=O)c(C=Nc2ccc(S(N)(=O)=O)cc2)c(O)n(Cc2ccco2)c1=O	-2	32*	-2	-2	-9
CCCCCn1c(=NC(=O)c2cccnc2)c(C#N)cc2c(=O)n3cccc(C)c3nc21	-9	1	-1	116*	2
CC(C)(C)S(=O)(=O)N1C[C@@H]2CC(=O)C=C2[C@H]1CCO	15	nt	nt	nt	nt
SMILES	PrPC TRFRET	GDH-TPI counter	RecA splice inh	FBA Mtb inh	BJeLR lethal
COc1ccc(C2CC(c3ccccc3)=NN2c2ccc(S(N)(=O)=O)cc2)cc1 (centres undefined)	1	11	-11	+	0
CCc1ccc(/C=C2\SC(=S)N(CCC(=O)NCCCN3CCOCC3)C2=O)cc1	10	11	4	-1	103*
COc1ccc(C2C(C(=O)Nc3cc(OC)ccc3OC)CCC(=O)N2c2ccc(OC)cc2)cc1 (centres undefined)	-6	nt	nt	nt	nt
COC(=O)C1CC23C=CCN4CCC5(c6ccccc6NC15C2C)C43 (centres undefined)	6	-10	-4	1	57*
COc1cc(/C=N/NC(=O)c2cccnc2)ccc1OCC(=O)N1CCOCC1	-6	14	-3	-5	-10
Cn1cc(C(=O)N/N=C/C(Br)=C\c2ccccc2)ccc1=O	-4	32*	3	-3	9
Cc1onc(-c2ccccc2)c1C(=O)N/N=C/C=C/c1ccccc1	-5	23	1	5	3
CCCC[C@H]1C2CC(OC(=O)Nc3cccc(Br)c3)C(C2)[C@H]2CCCCN21 (some centres undefined)	6	nt	nt	nt	nt
N#Cc1c(N2C(=O)c3ccc(C(=O)O)cc3C2=O)sc2c1CCCC2	0	2	1	-1	-3
CCOCCCn1c(=NC(C)=O)c(C#N)cc2c(=O)n3cccc(C)c3nc21	-1	2	i	+	6
C=CCN1C(=O)[C@H](CC(=O)NCCCOCCCC)[C@@]2(C(=O)OCC)CCCC=C12	8	nt	nt	nt	nt
COc1ccc(CN2CCN(c3ccccn3)CC2)c(OC)c1C	-4	19	1	+!	5
N#Cc1ccc(CSc2nc3sc4c(c3c(=O)n2-c2ccc(Br)cc2)CCCC4)cc1	-6	nt	nt	nt	nt
O=C(Cn1cc(COc2ccc(Br)cc2)nn1)c1ccc(O)cc1	13	29	nt	0	nt
CC(C)Cn1c(-c2ccc(C#N)cc2)nc2c1c(=O)[nH]c(=O)n2CC(C)C	4	10	0	+	-6
N/C(=N\N=C/c1ccc(-c2ccc(O)c(C(=O)O)c2)o1)N[N+](=O)[O-]	-12	58*	-2	4	-1
CN(C(=O)c1ccno1)c1nnc(-c2ccccn2)s1	-1	22	-1	+	-2
Cc1cc2nnc(SC(C)C#N)n2c2ccccc12 (centres undefined)	-9	10	0	3	-3
CCC(C)OC(=O)c1c(N)n(Cc2cccs2)c2nc3ccccc3nc12 (centres undefined)	17	7	-51	137*	-8
COCCCNC(=O)CN1C(=O)C2CCCCN2C(=O)c2ccccc21 (centres undefined)	-9	nt	nt	nt	nt
CC(C)c1ccccc1NC(=O)Cn1c(/C=C/c2ccccc2)nc2ccccc21	nt	nt	0	nt	15
Cc1ccc2cc3cc(C(=O)NC4CC4)oc3nc2c1	-19	49*	-4	19	-7
CCN(CC)c1ccc(C=Nc2ccc(N(C)C)cc2)c(O)c1	-23	54*	-3	-3	-1
CN1CCN(c2ccc(NC(=S)NC(=O)/C=C/c3ccco3)cc2)CC1	-22	31*	0	-2	-4
Cc1ccc(NCC(=O)N/N=C/c2cccn2C)cc1	2	35*	1	0	-3
O=C1CC(c2ccccc2)CC(O)=C1C=NC1CCCCC1 (centres undefined)	0	7	1	0	-10
COc1ccccc1-c1nnc(NC(=O)c2ccc(S(=O)(=O)N(C)C)cc2)o1	7	34*	2	-2	2
Cc1cc(-n2c(SCC(=O)NCCC3=CCCCC3)nc3n[nH]c(C)c3c2=N)ccc1Cl	7	15	-3	16	59*
COc1cccc(N(C)C(=O)[C@@H](C2CC2)[C@@H](O)c2ccc3ccccc3c2)c1	1	nt	nt	nt	nt
